# Test results published in PubChem BioAssay AID485270 (The Scripps Research Institute Molecular Screening Center, 2010).
# In all, about 330,000 compounds went through this assay and about 5,800 (1.8%) were called active. Rule as the data show it: active = inhibition mostly above about 38% (no sharp cut-off); inactive = mostly below about 40%. For the sample, actives were picked, then their nearest neighbours and some compounds at random.
# Target: Orexin/Hypocretin receptor type 1 (Homo sapiens) (UniProt O43613)
# Sequence (O43613 whole entry, looked up): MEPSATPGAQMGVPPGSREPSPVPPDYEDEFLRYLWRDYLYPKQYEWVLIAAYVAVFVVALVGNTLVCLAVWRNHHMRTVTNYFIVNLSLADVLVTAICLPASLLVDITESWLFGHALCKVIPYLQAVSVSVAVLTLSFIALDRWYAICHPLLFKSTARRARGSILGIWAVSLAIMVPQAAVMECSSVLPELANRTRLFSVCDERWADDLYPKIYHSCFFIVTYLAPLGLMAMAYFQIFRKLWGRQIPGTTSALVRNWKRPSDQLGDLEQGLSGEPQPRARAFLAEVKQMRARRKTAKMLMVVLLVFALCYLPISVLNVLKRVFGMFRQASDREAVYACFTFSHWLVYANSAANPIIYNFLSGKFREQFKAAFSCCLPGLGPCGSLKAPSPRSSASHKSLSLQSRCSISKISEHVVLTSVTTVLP
# Assay: antagonists of human orexin 1 receptor (OX1R) (AID 485270);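 also: 0% = agonist challenge alone and 100% = reference antagonist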
# Settings: OX1R-expressing cells, FRET antagonist read-out; at 6.6 µM; hits give high values
row,Compound,inhibition
1,COc1ccc(CN(Cc2ccc(OC)cc2)C(=O)c2cccs2)cc1,5.1% (inactive)
2,Cn1nnnc1SCC(=O)Nc1nc2ccccc2s1,14.3% (inactive)
3,O=C(C[C@H]1C/C=C\C[C@@H](NC(=O)OCC2c3ccccc3-c3ccccc32)C(=O)O[C@@H](c2ccccc2)CNC1=O)N[C@H](CO)Cc1ccccc1,6.4% (inactive)
4,Cc1ccc(S(=O)(=O)N2[C@@H](c3cccc4ccccc34)C(C(=O)O)=C[C@H]2C(C)(C)C)cc1,46.2% (active)
5,O=C(NCC#CCSc1nnc(-c2cccc3ccccc23)o1)c1cccs1,8.58% (inactive)
6,COc1ccc(N(C)C(=O)C2CCN(S(=O)(=O)c3cccc4nsnc34)CC2)cc1,14.4% (inactive)
7,CCN(CC(=O)Nc1c(F)cccc1F)C(=O)c1ccc(Sc2nncn2C)c([N+](=O)[O-])c1,37% (inactive)
8,Cc1ccc(NC(=S)N2CCCC(c3ccccc3)=N2)cc1,14.4% (inactive)
9,CN(Cc1ccccc1)C(=O)COC(=O)/C=C/c1ccc2c(c1)OCO2,4.7% (inactive)
10,C=CC[C@@H](Cc1ccc(F)cc1)C(=O)OC[C@H]1CCCN1C(=O)[C@H](CC=C)CC(=O)N(CCO)Cc1ccccc1,5.09% (inactive)
11,COc1ccc(OCC(=O)NNC(=O)C2CCC2)cc1,-2.24% (inactive)
12,Cc1ccc(-c2c[n+](=O)c3c(n2[O-])CCC3)cc1,17.4% (inactive)
13,C=CCn1c(SCc2c(C(=O)OC)sc(N)c2C(=O)OC)nnc1-c1ccc(Cl)cc1,45.4% (active)
14,Cn1nnnc1SCC(=O)Nc1cccc(S(=O)(=O)N2CCCCC2)c1,12% (inactive)
15,COc1ccc(OC)c(NC(=O)C2CCCN2S(=O)(=O)c2cccc3nsnc23)c1 (stereo not drawn),44.2% (active)
16,CC[C@]1(C(=O)OC)[C@H]2C(=O)N(Cc3ccccc3)C(=O)[C@H]2[C@H]2CN=C(SCc3ccc(Cl)cc3)N21,4.24% (inactive)
17,CCOC(=O)[C@@H]1[C@H]2COc3ccc(Br)cc3[C@H]2N2C(=O)N(c3ccc(C)cc3)C(=O)[C@@]12C,10.5% (inactive)
18,CC(C)(C)NCC(O)COc1cccc2[nH]c(=O)[nH]c12 (stereo not drawn),8.82% (inactive)
19,Cc1cc(=O)oc(C)c1C(=O)NCCN(C)Cc1ccccc1,98.2% (active)
20,CCOCCCNC(=O)c1cc2c(=O)n3ccccc3nc2s1,32.8% (inactive)
21,Cc1ccc(-n2c(C)cc(C(=O)CSc3nnc4ccccn34)c2C)cc1,12.3% (inactive)
22,COCCNC(=S)N/N=C/c1c(C)[nH]c2ccccc12,9.28% (inactive)
23,Cn1c(-c2ccco2)nc2cc3ccccc3cc21,68.2% (active)
24,CC(NC(=O)c1ccccc1SCC(=O)N1CCCC1)c1ccccc1 (stereo not drawn),6.4% (inactive)
25,C=CCC[C@H](Cc1ccc(F)cc1)C(=O)OC[C@H](C)NC(=O)[C@H](CC=C)CC(=O)N(CCO)Cc1ccccc1,17.6% (inactive)
26,Cc1cc(-c2ccc(C)c(S(=O)(=O)Nc3ccc(S(N)(=O)=O)cc3)c2)on1,14.9% (inactive)
27,O=C(COC(=O)c1ccc(Br)o1)NC12CC3CC(CC(C3)C1)C2,1.86% (inactive)
28,COc1ccc(CNC(=O)COC(=O)c2sccc2C)cc1OC,3.49% (inactive)
